Test results: the supplement of paper PMC6555819

What was measured:
Test in all cases: PBM binding z-score (relative to random genomic background probes); higher = stronger binding; sequences stand for … in GC…GCGATTGACAGCGTAGAATGAAGG
[1] = system: FXR:RXRa (NR concentration 270 nM, RXRa partner concentration 90 nM)
Outline: (§1)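 Antibodies against each partner of ligand-free nuclear receptor dimers (one per run) detected binding on custom Agilent 4×180K protein-binding microarrays after 1 h incubation. The double-stranded probes had 34-nt variable regions carrying direct-repeat seeds, single-nucleotide variants, half-site ablations and random human genomic background sequences. Binding z-scores, from regression-normalized fluorescence, use the random background probes as reference.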

[2] = system: LXRa:RXRa (NR concentration 270 nM, RXRa partner concentration 90 nM)
Outline: as §1

[3] = system: LXRa homodimer (NR concentration 270 nM)
Outline: as §1

[4] = system: LXRb:RXRa (NR concentration 270 nM, RXRa partner concentration 90 nM)
Outline: as §1

[5] = system: LXRb homodimer (NR concentration 270 nM)
Outline: as §1

[6] = system: PPARa:RXRa (NR concentration 270 nM, RXRa partner concentration 90 nM)
Outline: as §1

[7] = system: PPARg:RXRa (NR concentration 180 nM, RXRa partner concentration 90 nM)
Outline: as §1

[8] = system: PPARg:RXRa 270nM:90nM, anti-RXR (NR concentration 270 nM, RXRa partner concentration 90 nM)
Outline: as §1

[9] = system: PPARg:RXRa 30nM:10nM, anti-RXR (NR concentration 30 nM, RXRa partner concentration 10 nM)
Outline: as §1

[10] = system: PPARg:RXRa 90nM:30nM, anti-RXR (NR concentration 90 nM, RXRa partner concentration 30 nM)
Outline: as §1

[11] = system: PPARg:RXRa DBDmut IVT, anti-RXR (DBD mutation: RXRa K156A/R161A, NR concentration 270 nM, RXRa partner concentration 90 nM)
Outline: as §1

[12] = system: PPARg:RXRa IVT, anti-PPARg (NR concentration 270 nM, RXRa partner concentration 90 nM)
Outline: as §1

[13] = system: PPARg DBDmut:RXRa IVT, anti-PPARg (DBD mutation: PPARg1 K132A/R137A, NR concentration 270 nM, RXRa partner concentration 90 nM)
Outline: as §1

[14] = system: PPARg DBDmut IVT, anti-PPARg (DBD mutation: PPARg1 K132A/R137A, NR concentration 270 nM)
Outline: as §1

[15] = system: PPARg homodimer (NR concentration 180 nM)
Outline: as §1

[16] = system: PXR:RXRa (NR concentration 270 nM, RXRa partner concentration 90 nM)
Outline: as §1

[17] = system: PXR homodimer (NR concentration 270 nM)
Outline: as §1

[18] = system: RARa:RXR (NR concentration 270 nM, RXRa partner concentration 90 nM)
Outline: as §1

[19] = system: RARa homodimer (NR concentration 270 nM)
Outline: as §1

[20] = system: RARb:RXRa (NR concentration 270 nM, RXRa partner concentration 90 nM)
Outline: as §1

Sequence | PBM binding z-score [1] | PBM binding z-score [2] | PBM binding z-score [3] | PBM binding z-score [4] | PBM binding z-score [5] | PBM binding z-score [6] | PBM binding z-score [7] | PBM binding z-score [8] | PBM binding z-score [9] | PBM binding z-score [10] | PBM binding z-score [11] | PBM binding z-score [12] | PBM binding z-score [13] | PBM binding z-score [14] | PBM binding z-score [15] | PBM binding z-score [16] | PBM binding z-score [17] | PBM binding z-score [18] | PBM binding z-score [19] | PBM binding z-score [20]
CTTTACGGGTCACTGACAGGTTATAGCATTTGGA | 5.62 | 5.09 | 1.02 | 3.91 | 0.469 | 5.46 | 5.06 | 5.14 | 2.12 | 4.01 | 4.85 | 4.95 | 0.913 | 1.44 | 2.33 | 3.9 | 0.619 | 5.01 | 0.972 | 4.14
ACTCGGAGGACAAAGGTCAGAGATACGCCAGTGA | 4.21 | 4.08 | 1.83 | 3.54 | 0.52 | 4.69 | 7.66 | 6.85 | 6.73 | 7.24 | 0.715 | 3.35 | 0.221 | -0.524 | 4.07 | 4.02 | 0.592 | 5.15 | 1.44 | 4.56
CCTGCGAGGTCAATGGTCAGCTAAAGCAGCTCGC | 7.26 | 5.25 | 0.691 | 4.29 | 0.981 | 5.73 | 5.75 | 6.01 | 2.22 | 4.25 | 3.45 | 3.93 | 1.18 | -0.453 | 2.42 | 4.55 | 0.99 | 4.6 | 0.55 | 5.07
CCTACTGAGCCATTCAGAGGTCATTGATCATATG | 2.84 | 4.67 | 6.83 | 3.88 | 1.24 | 3.63 | 0.797 | 1.84 | 0.239 | 1.39 | 0.787 | 1.12 | 0.0537 | 0.233 | 3.19 | 4.96 | 3.63 | 4.44 | 1.71 | 2.87
TCATATAGGTAAAAGGTGAAAGTGGGTGTGGTAA | 2.2 | 2.19 | 0.716 | 2.45 | 0.97 | 5.49 | 9.05 | 8.74 | 8.47 | 9.1 | 5.36 | 5.24 | 0.898 | 1.26 | 2.63 | 2.31 | 1.28 | 3.5 | 2.39 | 2.22
GCTGCTAGGTCAGGTTGTTCAGCTAACGGGTACG | 1.07 | 0.82 | -0.00729 | 0.433 | -0.427 | 1.29 | 0.414 | 1.18 | -0.403 | 0.471 | 3.24 | 2.3 | 0.0355 | -0.699 | 0.293 | 0.34 | -0.306 | 0.883 | -0.985 | 3.15
TTATCAAGGTGAAGGTCGTTGATCCCTCTGTAGA | 2.51 | 1.93 | 0.076 | 1.75 | -0.0841 | 3.01 | 2.92 | 3.88 | 2.1 | 3.49 | 2.89 | 3.99 | 1.51 | 0.341 | 1.18 | 1.66 | 0.515 | 2.18 | -0.235 | 2.21
